Most compounds without a hit are left out; they make up all but 6.5% or so of the library.
Lassa entry inh = Lassa virus entry inhibition; Lassa virus pseudotype entry inhibition, cell reporter; Potency, µM (doses to about 37.9 µM), inactives show at the top dose activity change, negative = inhibition, actives largely listed as inhibitors; 1.2% of 300,000 active; AID 540256; calls by dose curve; tested in HEK293 cells; further: potency means the concentration at half of the fitted maximal effect; nearly all actives have a fitted effect of over 50% in size
VACV mCherry inh = vaccinia inhibition (mCherry reporter); Vaccinia virus mCherry reporter infection, fluorescence; Potency, µM (series often up to 36.5 µM), for the others: at the highest dose activity change, negative = inhibition, actives largely listed as inhibitors; 0.63% of 310,000 active; calls by dose curve; tested in A549 cells; further: potency means the concentration at half of the fitted maximal effect; nearly all actives have a fitted effect of over 35% in size
MARV entry inh = inhibitors of Marburg virus binding or cell entry; 1.8% of 300,000 active; Marburg virus pseudotyped entry inhibition, cell reporter; Potency, µM (series often up to 37.8 µM), for inactives: at the highest dose activity change, negative = inhibition, most hits filed as inhibitors; AID 540276; calls by dose curve; tested in HEK293 cells; further: potency means the concentration at half of the fitted maximal effect
HCMV antiviral = blocks human cytomegalovirus replication | activity change, negative = inhibition, % at 57.5 µM | HFF cells, HCMV-luciferase reporter, 72 h; hits give low values | 4.5% of 410,000 active | AID 1259415; in the data active means activity change below about -60%; inconclusive means no clear call, values can overlap the other calls; inactive means above about -39%
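Compounds were evaluated in HFFs infected with an HCMV luciferase reporter virus (MOI 1 PFU/cell). Luciferase in lysates collected 72 h post infection served as the replication measure.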
VACV Venus inh = vaccinia inhibition (Venus reporter). Vaccinia virus Venus reporter expression, fluorescence. Potency, µM (titrated, usually from 36.5 µM), inactives show at the top dose activity change, negative = inhibition, hits mostly inhibitors. 0.46% of 330,000 active; calls by dose curve; tested in A549 cells; further: potency means the concentration at half of the fitted maximal effect; nearly all actives have a fitted effect of over 30% in size
FMDV antiviral = blocks foot and mouth disease virus. FMDV antiviral cell-based qHTS. Potency, µM (top dose mostly 57.9 µM), for inactives: at the highest dose activity change, negative = inhibition, hits mostly inhibitors. 1.2% of 410,000 active. AID 1159524; calls by dose curve; tested in HEK293T cells; further: read-out not given here; potency means the concentration at half of the fitted maximal effect; nearly all actives have a fitted effect of over 45% in size
* hit, by the source's call; i = inactive; ? = inconclusive; / = no result given; [ ] = dose if it differs, or a comment. On the % scale 0 is the no-effect control and ±100 the full control effect.

SMILES	Lassa entry inh	VACV mCherry inh	MARV entry inh	HCMV antiviral	VACV Venus inh	FMDV antiviral
O=C(c1ccc2c(=O)n(Cc3ccc(Cl)cc3)c(=S)[nH]c2c1)N1CCCC1	/	/	/	29	/	-18%
CCOC(=O)c1cccc(NC(=O)c2ncoc2-c2ccco2)c1	4%[46.1 µM]	-13%	/	72	-7%	0%
O=C(O)c1cccc2nc3ccccc3nc12	/	?	/	-63*	-11%	-8%
COc1ccccc1Nc1nc2c(S(=O)(=O)c3ccc(C(C)C)cc3)nnn2c2ccsc12	22%[46.1 µM]	-11%	/	20	-9%	-13%
CCn1cc(C(=O)O)c(=O)c2c1CC(N1CCNCC1)=C(F)C2	/	/	-7%	/	/	/
c1ccc(-c2nn(-c3ccccc3)[n+](-c3ccccc3)n2)cc1	-26%	-6%	?	-95*	-11%	?
COc1ccc(Cn2nnnc2C(c2ccccc2Cl)N2CCC(C(N)=O)CC2)cc1 (stereo unspecified)	?	/	-3%	25	/	0%
Oc1cccc(/C=N/N=C/c2cccc(O)c2O)c1O	11µM*	i	?	-11	-15%	-87%
CC(=O)c1c(C)[nH]c(C(=O)OCc2ccc(F)cc2Cl)c1C	-16%	-6%	?	-68*	-23%	-22%
O=C(Nc1nc2ccc(F)cc2s1)C1CCN(S(=O)(=O)c2cc([N+](=O)[O-])ccc2Cl)CC1	?	?	?	-6	?	20µM*
Cc1cccc(NC(=O)c2cc3c(=O)n(Cc4cccnc4)ccc3nc2C)c1	21%[46.1 µM]	i	/	-3	-7%	-5%
COC(=O)c1c(C)[nH]c(O)c1C=Nc1ccc(Oc2ccccc2)cc1	?	-28%	17%[46.1 µM]	-65*	-3%	-20%
COc1ccc(NC(=O)CSCC(=O)N(C)CC(=O)Nc2c(C)cccc2C)cc1	/	/	/	-102*	/	1%
CCCCN(CC)CCOc1cccc2ccccc12	/	?	/	/	?	40µM*
CC(=O)C1=C(C)OC(N)=C(C#N)C1c1cccnc1 (stereo unspecified)	9%[46.1 µM]	-2%	-26%[46.1 µM]	44	-1%	7%
CC(=O)N1CCC2(CC1)CN(c1ccccn1)C2	/	/	/	/	/	-1%
O=C(c1ccc(Cl)cc1)N(Cc1ccco1)Cc1ccco1	11%[46.1 µM]	5%	0%[46.1 µM]	-14	-1%	12%
COC(=O)C(Cc1c[nH]c2ccccc12)NC(=O)c1cc(-c2ccc(OC)c(OC)c2)oc1C (stereo unspecified)	10µM*	-25%	?	43	-17%	-28%
CCCCNC(=O)N1CCCN(c2ccc(C#N)cn2)CC1	/	/	-5%	-65*	/	5%
COc1ccc2c(c1)Sc1ccccc1N2	12%	3%	-13%[46.1 µM]	-81*	2%	21%
Cc1cccc(NC(=O)CSc2ccc(-c3ccccn3)nn2)c1	-9%[46.1 µM]	?	/	-105*	-19%	-1%
O=C(c1ccco1)N1CCN(C(=S)Nc2cccc([N+](=O)[O-])c2)CC1	?	i	?	-69*	-11%	?
O=C(NCc1ccccc1Cl)O[C@H]1CC[C@@]23CCCN2C(=O)CCC[C@H]3[C@H]1Cc1ccccc1	/	/	/	-2	/	/
COc1cc(CN2CCC3(CCC(CNC(=O)c4ccccc4)O3)CC2)cc(OC)c1 (stereo unspecified)	/	i	/	/	-6%	-10%
N=c1c(C(=O)NCc2ccco2)cc2c(=O)n3ccccc3nc2n1CCc1ccccc1	?	/	?	?	-1%	-23%
SMILES	Lassa entry inh	VACV mCherry inh	MARV entry inh	HCMV antiviral	VACV Venus inh	FMDV antiviral
Cc1cccc(Cc2cnc(NC(=O)C3Cc4ccc(C)cc4C(=O)O3)s2)c1 (stereo unspecified)	-1%[46.1 µM]	5%	0%[46.1 µM]	6	0%	-15%
CCOC(=O)c1cccc(NS(=O)(=O)c2ccc3[nH]c4c(c3c2)CCCC4)c1	-29%[46.1 µM]	-20%	/	-14	-14%	29%
COc1cc(-c2cc(C)c3c(OC)ccc(OC)c3n2)cc2c1OCCN(C(=O)C(C)c1n[nH]c(=O)c3ccccc13)C2 (stereo unspecified)	/	-11%	/	/	-4%	-8%
O=Cc1ccc(-c2cccs2)s1	10µM*	-26%	?	13	?	26%
Cc1nn(-c2ccccc2)c2sc(C(=O)Nc3cccc(O)c3)cc12	?	?	-44%[46.1 µM]	-31	-23%	0%
CC(C)CC(c1nnnn1Cc1ccco1)N1CCN(c2cccc(Cl)c2)CC1 (stereo unspecified)	?	-12%	8.9µM*	-2	-26%	?
Cc1ccc2[nH]c(O)c(N=NC(=O)CCc3ccccc3)c2c1Br	1%	-12%	8%	-61*	-1%	-21%
CN(C)CCCN(C(=O)c1ccc(S(=O)(=O)N2CCCC2)cc1)c1nc2ccc(Br)cc2s1	?	-13%	10µM*	-23	-27%	-25%
CCc1nn2c(=O)cc(COC(=O)CNC(=O)COc3ccc(C)cc3)nc2s1	?	1%	/	2	-11%	-27%
CCN(CC)c1cc(C)c2cc(NC(=O)c3cccc(OC)c3)ccc2n1	?	-17%	?	-71*	-17%	0%
O=C(Nc1ccc2nn(-c3ccccc3)nc2c1)c1ccc(Br)o1	?	-10%	?	-65*	-4%	5%
COC(=O)[C@@H]1[C@@H](CO)[C@@H]2Cn3c(cccc3=O)[C@H]1N2C(=O)Nc1cc(F)ccc1F	/	/	/	4	/	/
CCNc1ncc2nc(-c3ccccc3)c(=O)n(C[C@H]3CCCO3)c2n1	/	/	/	/	/	-15%
O=C1[C@@H]2[C@H](ON(c3ccccc3)[C@H]2c2ccncc2)C(=O)N1c1ccc(Br)cc1	/	/	-21%	/	/	/
CC[C@]1(O)CC(O[C@@H]2CC(N(C)C)C(O)C(C)O2)c2c(cc3c(c2O)C(=O)c2c(O)cccc2C3=O)C1C(=O)OC (stereo partly specified)	/	1%	/	/	0%	-1%
O=C(CCS(=O)(=O)c1nc(-c2cccs2)cc(C(F)(F)F)n1)Nc1ccc(OC(F)(F)F)cc1	?	-12%	?	38	2%	-19%
CCOC(=O)C1=CCC(c2ccccc2)N(S(C)(=O)=O)C1 (stereo unspecified)	/	/	/	16	/	/
COc1ccc(NS(=O)(=O)c2cc(C(=O)N3CCN(C(C)=O)CC3)ccc2Cl)cc1	-23%[46.1 µM]	i	-12%[46.1 µM]	-19	7%	3%
CCCn1c(SCC(=O)Nc2cccc(S(=O)(=O)NC3=NCCCCC3)c2)nc2ccccc2c1=O	-23%	-13%	?	-30	-22%	32µM*
Cc1nc(NCc2c(C)nn(C)c2Cl)sc1-c1ccn(CC2COc3ccccc3O2)n1 (stereo unspecified)	/	-24%	/	/	-13%	?
COc1cc(-c2cccc(OC)c2OC)cc2c1OCCN(Cc1cn[nH]c1-c1ccc(Cl)cc1)C2	/	-9%	/	/	-26%	-17%
O=C(c1ccc(CS(=O)Cc2ccccc2Cl)o1)N1CCN(c2cccc(Cl)c2)CC1 (stereo unspecified)	?	-12%	?	-23	-24%	-25%
Cc1ccc(NS(=O)(=O)c2ccc(C(=O)N3CCN(c4ccccn4)CC3)cc2)cc1	-14%	/	-24%	?	-27%	18µM*
Cc1ccccc1CN(CC(=O)Nc1cccc([N+](=O)[O-])c1)S(=O)(=O)c1ccc(Cl)cc1	?	?	?	-37	?	40µM*
COc1ccc(-n2nc3c(N4CCCC(C(=O)NCc5cccc(F)c5)C4)nnc(C)c3c2C)cc1 (stereo unspecified)	-11%[46.1 µM]	?	/	-84*	-5%	-16%
